Screens: PubChem, National Center for Advancing Translational Sciences (NCATS)
hNpr1 antagonist = Natriuretic polypeptide receptor (hNpr1) antagonism - Primary qHTS; HEK293 hNpr1 GloSensor cGMP, ANP-stimulated luminescence; Potency, µM (highest dose often 46.3 µM), without a hit: top-dose activity change, negative = inhibition, actives largely listed as inhibitors; actives 1.6% (n = 76,000); AID 1347048, 2019; calls by dose curve; further: nearly all actives have a fitted effect of over 60% in size
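Compound pre-incubated 30 min at room temperature on GloSensor-loaded HEK293 cells stably carrying hNpr1 and the pGS-40F cGMP biosensor. Stimulation uses hNppA at 0.1 nM final; luminescence is taken at baseline and 20 min post-agonist.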
NIH3T3 tox = Cytotoxic Profiling in NIH 3T3 Cell Line of Diverse Libraries Using Quantitative High-Throughput Screening; actives 4.3% (n = 94,000); Potency, µM (titrated, usually from 96.7 µM), without a hit: at the top dose activity change, negative = cytotoxicity, actives largely listed as inhibitors; NIH 3T3 viability, CellTiter-Glo ATP luminescence, 48-72 h; further: nearly all actives have a fitted effect of over 55% in size
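Luminescent ATP readout (CellTiter-Glo, 10 min RT) after 48 or 72 hr compound exposure of NIH 3T3 cells seeded at 400 cells/well in 1536-well format; quantitative HTS.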
HEK cytotox = Cytotoxic Profiling in HEK 293 Cell Line of Diverse Libraries Using Quantitative High-Throughput Screening | Potency, µM (titrated, usually from 115 µM), without a hit: at the top dose activity change, negative = cytotoxicity, actives largely listed as inhibitors | actives 6.6% (n = 94,000) | HEK 293 viability, ATP luminescence (CellTiter-Glo), 48-72 h; further: nearly all actives have a fitted effect of over 60% in size
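Viability of HEK 293 cells, plated at 250 cells/well, was judged by cellular ATP after compound treatment for 48 or 72 hr. Luminescence was imaged 10 min after CellTiter-Glo addition at room temperature.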
Luciferase inh = Firefly luciferase inhibition profiling of diverse chemical library using quantitative high-throughput screening; purified P. pyralis luciferase, luminescence, biochemical; Potency, µM (doses to about 115 µM), most hits filed as inhibitors; actives 2.5% (n = 76,000); further: nearly all actives have a fitted effect of over 65% in size
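FLuc 10nM, D-luciferin 10uM, ATP 10uM, Mg acetate 10mM, Tris acetate pH 7.5, Tween/BSA; cpd qHTS; enzyme added last; CCD luminescence.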
* hit, by the source's call; ! = a repeat was not active; [ ] = dose if it differs, or a comment. An excerpt weighted towards active compounds, which were near 11% of everything screened. Unless noted, the call rests on the fitted dose curve; in most records, active means well fitted curve in the direction sought with a large enough effect; inconclusive means small, poorly fitted or top-dose-only effect, or another doubt; inactive means no such curve, though single readings can be large; an effect the other way counts as inactive or inconclusive. On the % scale 0 is the no-effect control and ±100 the full control effect; potency means the concentration at half of the fitted maximal effect.

`Cc1ccc(C2=NC3(CCN(C(=O)c4ccoc4)CC3)ON2)cc1` gave hNpr1 antagonist -18%, NIH3T3 tox -5%, HEK cytotox -2% and Luciferase inh 32µM*.
`O=C(CCc1ccccc1)N1CCCC(n2cc(-c3nc(-c4ccccc4)no3)nn2)C1` (stereo not given) gave hNpr1 antagonist inconclusive, NIH3T3 tox inconclusive, HEK cytotox 45µM* and Luciferase inh inconclusive.
`Cn1nccc1-c1nccc2c(=O)cc(N3CCOCC3)oc12` gave hNpr1 antagonist -6%[70.6 µM], NIH3T3 tox 50µM*, HEK cytotox inconclusive and Luciferase inh inactive.
`Cc1ccccc1-c1nn(-c2ccc(F)cc2F)cc1CN1CCC(O)CC1` gave hNpr1 antagonist 8%, NIH3T3 tox -9%, HEK cytotox 4% and Luciferase inh inactive.
Cc1ccc(C(=O)NC2CCCN(Cc3cccc(-c4ccc(C)c(Cl)c4)c3)C2)cc1 (stereo not given) was read as NIH3T3 tox 0% and HEK cytotox inactive.
For CC1=C[C@@H](CNC(=O)COc2ccccc2)[C@H](C(C)C)C[C@H]1Cc1nnc(-c2cncn2C)o1 the results were hNpr1 antagonist -24%, NIH3T3 tox inconclusive, HEK cytotox 50µM* and Luciferase inh inactive.
`COc1ccccc1Nc1ccnc(N2CCCC2C(=O)NC2CC2)n1` (stereo not given) gave NIH3T3 tox -19% and HEK cytotox -19%.
For O=C(c1ccc(F)cc1)N1CCC(C(=O)N2CCC(c3nc4ccncc4[nH]3)C2)CC1 (stereo not given) the results were NIH3T3 tox inactive and HEK cytotox 3%.
Screening O=C(NCc1ccc(F)c(F)c1)C1CN(C2CCCC2)C(=O)N1 (stereo not given) returned NIH3T3 tox -15%[138 µM] and HEK cytotox -9%[172 µM].
`COc1ccc(CNC(=O)c2cc(-c3ccc([S+](C)(=O)[O-])cc3)nc3c2cnn3C)cc1` gave NIH3T3 tox -3% and HEK cytotox 0%.
COc1ccc(-c2nc(C(C)C)nc3c2CCN(C(=O)c2ccc(C(F)(F)F)cc2)CC3)cc1 was read as hNpr1 antagonist -15%, NIH3T3 tox 28µM*, HEK cytotox 32µM* and Luciferase inh inactive.
For CC(=O)Nc1cccc(-c2ccnc(-c3nnc(C)n3Cc3ccccc3)c2)c1 the results were hNpr1 antagonist -18%[70.6 µM], NIH3T3 tox inconclusive, HEK cytotox inconclusive and Luciferase inh 50µM*.
NC(=O)Cc1c[nH]c2ncc(-c3ccccc3F)cc12 was read as hNpr1 antagonist -13%[70.6 µM], NIH3T3 tox inconclusive, HEK cytotox -28%[230 µM] and Luciferase inh inactive.
Screening COc1ccc(CNC(=O)N2CCCCCC2CN2CCOCC2)cc1 (stereo not given) returned hNpr1 antagonist -7%, NIH3T3 tox -11%, HEK cytotox 2% and Luciferase inh inactive.
For Cc1ccc(Nc2ccnc(N3CCC(C(=O)NC4CCCC4)CC3)n2)cc1 the results were NIH3T3 tox 35µM* and HEK cytotox 45µM*.
For Cc1ccc(-c2ccc(C(=O)NCCCn3ccnc3C(C)C)cn2)cc1C the results were hNpr1 antagonist -5%, NIH3T3 tox inconclusive, HEK cytotox 40µM* and Luciferase inh inconclusive.
`Cc1cc(C(=O)NC2CC(C)(C)Cc3nc(C(C)(C)C)ncc32)n[nH]1` (stereo not given) gave hNpr1 antagonist 3%, NIH3T3 tox -20%, HEK cytotox -27% and Luciferase inh inactive.
Screening COc1ccc(-c2cc(N3CCCC(NC(=O)c4cccc(OC)c4OC)C3)n[nH]2)cc1 (stereo not given) returned hNpr1 antagonist -11%, NIH3T3 tox inconclusive, HEK cytotox inconclusive and Luciferase inh inconclusive.
Cc1cc(=O)n(CC(=O)Nc2ccc(C)c(C)c2)c(N2CCc3ccccc3C2)n1 was read as hNpr1 antagonist -13%, NIH3T3 tox -2%, HEK cytotox inconclusive and Luciferase inh inactive.
O=C(NCc1ccccn1)C1CCCCN1Cc1ccc(-c2ccsc2)cc1 (stereo not given) was read as NIH3T3 tox 40µM* and HEK cytotox 40µM*.
`C=CCNC(=O)CCc1c(C)nn(-c2ccc(F)cc2)c1Oc1ccc(F)cc1F` gave hNpr1 antagonist -14%, NIH3T3 tox inconclusive, HEK cytotox 35µM* and Luciferase inh inactive.
COc1ccc(-c2cc(N3CCCN(C(=O)Cc4ccc(Cl)cc4)CC3)n[nH]2)cc1 was read as hNpr1 antagonist -26%, NIH3T3 tox inconclusive, HEK cytotox 45µM* and Luciferase inh inactive.
`COc1cccc(-c2cc(C3CCN(C(=O)Nc4ccc5c(c4)OCCO5)CC3)[nH]n2)c1` gave hNpr1 antagonist inconclusive, NIH3T3 tox 40µM*, HEK cytotox inconclusive and Luciferase inh 25µM*.
`Cc1ccc(C2NC(=O)N(CC(=O)Nc3c(C)cccc3Cl)C3=C2C(=O)OC3)cc1` (stereo not given) gave hNpr1 antagonist 0%, NIH3T3 tox 0%, HEK cytotox 14% and Luciferase inh inactive.
`CCOC(=O)CCNC(=O)N1CCC(CC2CC2)(NS(C)(=O)=O)CC1` gave NIH3T3 tox -16% and HEK cytotox -8%.
`COc1cccc(C(=O)N2CCCC2C(=O)N2CCC(N3Cc4cccn4C3=O)CC2)c1` (stereo not given) gave NIH3T3 tox inconclusive and HEK cytotox 3%.
For Cc1nn2c(c1-c1ccccc1C(C)C)N([S+](=O)([O-])c1ccc(C(C)C)cc1)CCC2 the results were hNpr1 antagonist inconclusive, NIH3T3 tox 22µM*, HEK cytotox 40µM* and Luciferase inh inactive.
`COc1ccccc1Nc1ccnc(N2CCC(C(=O)NCCSC)CC2)n1` gave NIH3T3 tox 40µM* and HEK cytotox inconclusive.
For Cc1ccc(C(=O)NCCn2cccc2-c2nc(-c3ccc4c(c3)OCO4)no2)cc1C the results were hNpr1 antagonist -23%, NIH3T3 tox inconclusive, HEK cytotox inconclusive and Luciferase inh 11µM*.
`COc1ccc(-n2nc(C3CCN(Cc4ccc(C)cc4)CC3)[nH]c2=O)cc1` gave hNpr1 antagonist -14%, NIH3T3 tox inconclusive, HEK cytotox 40µM*! and Luciferase inh inactive.
`Cc1ccc(-n2nc3n(c2=O)CCN(C(=O)c2ccc(C(F)(F)F)cc2)C3)cc1` gave hNpr1 antagonist 6%, NIH3T3 tox -24%, HEK cytotox -22% and Luciferase inh inactive.
Screening CC(C)(Oc1nn(Cc2cccc(Cl)c2)c2ccccc12)C(=O)NC1CCC(O)CC1 (stereo not given) returned hNpr1 antagonist -26%, NIH3T3 tox inconclusive, HEK cytotox inconclusive and Luciferase inh inactive.
